The nature of experiment [1]: antimalarial activity against Dd2 strain (AID 2302;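 active means growth inhibition above 50% at the single 2 µM test dose, taken to imply half-maximal potency below 2 µM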;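 further: 0% = DMSO untreated growth and 100% = chloroquine plus artemisinin killed control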). The following applies: P. falciparum Dd2 in RBCs, LDH growth readout, 72 h; at 2 µM; hits give high values.
A short description of experiment [2]: human hepatoma cell viability loss – ATP luminescence, cytotoxicity control for P. falciparum antimalarial project, primary screen (AID 2303;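 active means inhibition above 50%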;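 further: 0% = DMSO wells and 100% = digitonin-killed cells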). The note with it: HepG2 viability, 24-48 h, at 10 µM, hits give high values.
Experiment [3] has as its target L-lactate dehydrogenase (Plasmodium falciparum (isolate CDC / Honduras)) (UniProt Q27743). In words: PfLDH activity inhibition – cell lysate, 3D7 strain, counter-screen for P. falciparum growth inhibition project (AID 2304).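 Further: 0% = vehicle and 100% = reference inhibitor.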 The note with it: P. falciparum 3D7 crude extract, LDH APAD/NBT absorbance; at 2 µM; hits give high values. For orientation: A counterscreen serves to expose hits that act by an unwanted route or on another target.

Experiment [4] in a line: inhibition of 3D7 malaria parasite growth – strain 3D7 (AID 2306).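 Further: 0% = DMSO wells and 100% = chloroquine plus artemisinin control wells.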 The note with it: P. falciparum 3D7 erythrocytic growth, LDH absorbance, 72 h; at 2 µM; hits give high values.
The target in experiment [5] is Calcium-dependent protein kinase 1 (Plasmodium falciparum (isolate 3D7)) (UniProt P62344). As to the kind of experiment: PfCDPK1 kinase inhibitors, biochemical, TCAMS library (AID 1159585; cut-off not given, nearly all actives have IC50 up to about 0.98 µM;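 further: inhibitors leave more ATP so luminescence rises with inhibition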). The following applies: recombinant PfCDPK1, Kinase-Glo ATP depletion luminescence.
The target in experiment [6] is Plasmodium falciparum protein kinase 6 (PK6, PF3D7_1337100) (UniProt Q8IDW1). In words: PfPK6 kinase inhibitors, biochemical, TCAMS library (AID 1159586). The following applies: recombinant PfPK6, Kinase-Glo ATP depletion luminescence.
For experiment [7], the target named is Protein kinase 7 (PK7), Plasmodium falciparum 3D7 (PF3D7_0213400) (UniProt Q7YTF7). As to the kind of experiment: inhibition of Plasmodium PK7 catalytic activity – biochemical, TCAMS antimalarial set, Kinase-Glo luminescence (AID 1159587). The following applies: recombinant PfPK7, Kinase-Glo ATP depletion luminescence.
In experiment [8] the target is Calcium-dependent protein kinase 4 (Plasmodium falciparum (isolate 3D7)) (UniProt Q8IBS5). In words: PfCDPK4 kinase inhibitors, biochemical, TCAMS library (AID 1159588; cut-off not given, nearly all actives have IC50 up to about 0.91 µM). The note with it: recombinant PfCDPK4, Kinase-Glo ATP depletion luminescence.

Unmarked numbers belong to inactive results. For part of these data: Results with a measured potency or affinity are listed apart. Calls of active or inactive are those of the source. Unless noted, how the calls were made is not given here.

Chain of Calcium-dependent protein kinase 1 (Plasmodium falciparum (isolate 3D7)) (P62344 whole entry, looked up): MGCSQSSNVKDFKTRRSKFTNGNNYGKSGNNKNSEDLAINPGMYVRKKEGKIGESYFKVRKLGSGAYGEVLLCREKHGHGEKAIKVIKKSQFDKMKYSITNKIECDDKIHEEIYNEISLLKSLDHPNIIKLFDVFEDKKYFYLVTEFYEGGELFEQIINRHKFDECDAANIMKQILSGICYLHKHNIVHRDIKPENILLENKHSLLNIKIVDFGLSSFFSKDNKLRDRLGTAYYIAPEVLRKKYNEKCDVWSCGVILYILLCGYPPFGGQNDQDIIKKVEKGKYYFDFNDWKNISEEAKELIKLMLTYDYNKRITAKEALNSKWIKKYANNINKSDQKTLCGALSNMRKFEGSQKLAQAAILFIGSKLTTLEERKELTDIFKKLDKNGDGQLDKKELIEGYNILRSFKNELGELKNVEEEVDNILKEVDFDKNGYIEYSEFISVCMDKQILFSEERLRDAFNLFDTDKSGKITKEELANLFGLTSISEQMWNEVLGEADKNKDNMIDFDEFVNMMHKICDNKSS
Chain of Plasmodium falciparum protein kinase 6 (PK6, PF3D7_1337100) (Q8IDW1 1-305): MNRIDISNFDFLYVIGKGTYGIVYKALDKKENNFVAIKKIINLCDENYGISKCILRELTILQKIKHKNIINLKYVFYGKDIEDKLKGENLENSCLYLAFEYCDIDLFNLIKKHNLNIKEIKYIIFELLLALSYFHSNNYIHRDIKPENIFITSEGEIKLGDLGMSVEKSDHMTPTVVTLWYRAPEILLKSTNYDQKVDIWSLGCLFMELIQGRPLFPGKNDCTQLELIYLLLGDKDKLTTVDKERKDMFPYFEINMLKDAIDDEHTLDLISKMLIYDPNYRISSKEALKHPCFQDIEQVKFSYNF
Chain of L-lactate dehydrogenase (Plasmodium falciparum (isolate CDC / Honduras)) (Q27743 whole entry, looked up): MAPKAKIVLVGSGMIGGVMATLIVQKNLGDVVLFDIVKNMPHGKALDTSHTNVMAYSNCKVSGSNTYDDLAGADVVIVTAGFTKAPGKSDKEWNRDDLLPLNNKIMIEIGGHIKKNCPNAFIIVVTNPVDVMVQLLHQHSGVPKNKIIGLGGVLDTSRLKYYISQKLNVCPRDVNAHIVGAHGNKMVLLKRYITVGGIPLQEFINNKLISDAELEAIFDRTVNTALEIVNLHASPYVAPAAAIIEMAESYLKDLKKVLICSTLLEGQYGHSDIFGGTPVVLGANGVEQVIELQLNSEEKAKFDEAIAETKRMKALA
Chain of Calcium-dependent protein kinase 4 (Plasmodium falciparum (isolate 3D7)) (Q8IBS5 whole entry, looked up): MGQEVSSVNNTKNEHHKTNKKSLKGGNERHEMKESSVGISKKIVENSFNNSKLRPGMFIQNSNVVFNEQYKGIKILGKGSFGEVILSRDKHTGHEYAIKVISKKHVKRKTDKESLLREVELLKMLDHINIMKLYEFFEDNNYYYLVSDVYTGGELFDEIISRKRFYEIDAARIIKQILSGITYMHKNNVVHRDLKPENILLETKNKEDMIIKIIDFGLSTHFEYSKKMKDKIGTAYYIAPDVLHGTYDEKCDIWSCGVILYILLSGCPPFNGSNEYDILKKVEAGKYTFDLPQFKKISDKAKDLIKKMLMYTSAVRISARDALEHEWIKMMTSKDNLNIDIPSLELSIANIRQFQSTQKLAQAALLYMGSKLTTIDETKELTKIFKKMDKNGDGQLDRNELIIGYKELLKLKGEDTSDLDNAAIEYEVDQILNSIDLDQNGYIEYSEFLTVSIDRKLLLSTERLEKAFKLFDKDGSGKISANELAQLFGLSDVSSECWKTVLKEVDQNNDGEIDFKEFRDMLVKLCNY
Chain of Protein kinase 7 (PK7), Plasmodium falciparum 3D7 (PF3D7_0213400) (Q7YTF7 1-343): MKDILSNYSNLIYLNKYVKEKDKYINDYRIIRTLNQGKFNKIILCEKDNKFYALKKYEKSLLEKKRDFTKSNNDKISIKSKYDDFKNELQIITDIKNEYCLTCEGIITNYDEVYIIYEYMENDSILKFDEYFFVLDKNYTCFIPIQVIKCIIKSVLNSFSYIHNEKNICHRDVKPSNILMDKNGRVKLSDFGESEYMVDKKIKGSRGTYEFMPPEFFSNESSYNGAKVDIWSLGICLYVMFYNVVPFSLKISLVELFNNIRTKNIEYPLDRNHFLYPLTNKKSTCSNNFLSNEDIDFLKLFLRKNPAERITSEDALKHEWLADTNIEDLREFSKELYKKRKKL

One may read the inhibition as the change of the read-out against control, counted positive when it falls. Regarding `CN(C)Cc1c(O)ccc2[nH]c(-c3cccc(F)c3)nc12`, the growth inhibition in experiment [1] is 71% (active); in experiment [4], 99% (active). Besides, the inhibition in experiment [2] was 9%; in experiment [3], -2%. For the same molecule, the outcome in experiment [5], in experiment [6], in experiment [7] and in experiment [8] was inactive.

For `Cc1cccc2[nH]c(-c3cccc(-c4cccc(NC(=O)c5cn(C)c(=O)n5C)c4)c3)nc12`, the growth inhibition in experiment [1] was 80% (active); in experiment [4] it was 99% (active). Moreover, the inhibition in experiment [2] was 5%; in experiment [3], -5%. Moreover, the outcome in experiment [5], in experiment [6], in experiment [7] and in experiment [8] was inactive.

Consider `Cn1cccc1CCNCc1ccc(-c2cccc(-c3nc4ccccc4[nH]3)c2)cc1`, for which the growth inhibition in experiment [1] is 66% (active); in experiment [4], 88% (active). Also, the inhibition is 1% in experiment [2] and 3% in experiment [3]. The result in experiment [5], in experiment [6], in experiment [7] and in experiment [8] was inactive.

For `CCCCOC(=O)c1ccc(NC(=O)Nc2ccc(Cn3ncc(N4CCCNCC4)c(Cl)c3=O)cc2)cc1`, the growth inhibition was 74% (active) in experiment [1] and 92% (active) in experiment [4]. The inhibition in experiment [2] and in experiment [3] was 2% each time. For the same molecule, the outcome in experiment [5], in experiment [6], in experiment [7] and in experiment [8] was inactive.

Turning to `CCCCc1ccc(NC(=O)Nc2cccc(CCNCc3ccccc3)c2)cc1`, the growth inhibition in experiment [1] is 13%; in experiment [4] it was 94% (active). For the same molecule, the inhibition in experiment [2] is 3%; in experiment [3], 2%. The result in experiment [5], in experiment [6], in experiment [7] and in experiment [8] was inactive.

For the molecule `Cc1ccc(CNC(=O)[C@H](CCCN)Nc2nc(NCC3CCCCC3)ncc2C)cc1`, the growth inhibition is 5% in experiment [1] and 92% (active) in experiment [4]. Further, the values for the inhibition in experiment [2] and in experiment [3] were 1% and 3%, respectively. Moreover, the result in experiment [5], in experiment [6], in experiment [7] and in experiment [8] was inactive.

Regarding `O=C(NCc1ccc(C(=O)NC2CCCCC2)cc1)c1ccc(O)c(-c2ccc(Cl)c(Cl)c2)c1`, the growth inhibition in experiment [1] is -4%; in experiment [4] it was 93% (active). Besides, the values for the inhibition in experiment [2] and in experiment [3] were 5% and -6%, respectively. Besides, the result in experiment [5], in experiment [6], in experiment [7] and in experiment [8] was inactive.

As to `COC(=O)c1cccc(CNCc2cccc(-c3csc(-c4nc5ccccc5[nH]4)c3)c2)c1`, the values for the growth inhibition in experiment [1] and in experiment [4] were 44% and 102% (active), respectively. For the same molecule, the inhibition is -7% in experiment [2] and 0% in experiment [3]. Besides, the outcome in experiment [5], in experiment [6], in experiment [7] and in experiment [8] was inactive.

For the molecule `COc1ccc2nc3cc(Cl)ccc3c(NCCN3CCN(C)CC3)c2c1`, the growth inhibition was 99% (active) in experiment [1] and 100% (active) in experiment [4]. In addition, the inhibition in experiment [2] was 29%; in experiment [3] it was 2%. Moreover, the result in experiment [5], in experiment [6], in experiment [7] and in experiment [8] was inactive.

Take `O=C(CN1CCN(C(=O)c2ccco2)CC1)Nc1ccccc1Br`: the growth inhibition is 96% (active) in experiment [1] and 97% (active) in experiment [4]. Besides, the values for the inhibition in experiment [2] and in experiment [3] were 15% and -4%, respectively. Also, the result in experiment [5], in experiment [6], in experiment [7] and in experiment [8] was inactive.

Turning to `Nc1ncc(-c2ccc3ncccc3c2)c(N)n1`, the growth inhibition in experiment [1] is -1%; in experiment [4], 97% (active). Moreover, the inhibition was 55% (active) in experiment [2] and 2% in experiment [3]. Further, the outcome in experiment [5], in experiment [6], in experiment [7] and in experiment [8] was inactive.

For the molecule `CN1CCc2cc(O)c(NS(=O)(=O)c3ccc(-c4ccc(Cl)cc4)cc3)cc2CC1`, the growth inhibition in experiment [1] was 3%; in experiment [4] it was 104% (active). Also, the inhibition in experiment [2] was 7%; in experiment [3] it was 3%. In addition, the result in experiment [5], in experiment [6], in experiment [7] and in experiment [8] was inactive.

Consider `C=C(NC(=O)c1cc(C)cc(C)c1)C(=O)OC`, for which the values for the growth inhibition in experiment [1] and in experiment [4] were -2% and 95% (active), respectively. Moreover, the inhibition was 21% in experiment [2] and -3% in experiment [3]. For the same molecule, the outcome in experiment [5], in experiment [6], in experiment [7] and in experiment [8] was inactive.

Turning to `O=[N+]([O-])c1ccc(Oc2ccccc2CNCC2CCN(CC3CCCCC3)CC2)cc1`, the growth inhibition in experiment [1] was 28%; in experiment [4], 89% (active). The figures for the inhibition in experiment [2] and in experiment [3] were 40% and -2%, respectively. For the same molecule, the outcome in experiment [5], in experiment [6], in experiment [7] and in experiment [8] was inactive.

With `Cc1cc(-c2cccc(CNC3CCN(C)CC3)c2)ccc1S(=O)(=O)NCc1ccccc1`, the growth inhibition was 90% (active) in experiment [1] and 99% (active) in experiment [4]. Moreover, the inhibition in experiment [2] was 53% (active); in experiment [3], 4%. Also, the outcome in experiment [5], in experiment [6], in experiment [7] and in experiment [8] was inactive.

As for `CS(=O)(=O)NCCCNCc1ccc(-c2ccc(-c3nc4ccc(C(F)(F)F)cc4[nH]3)s2)cc1`, the growth inhibition in experiment [1] is 73% (active); in experiment [4] it was 99% (active). The inhibition is 21% in experiment [2] and -5% in experiment [3]. The outcome in experiment [5], in experiment [6], in experiment [7] and in experiment [8] was inactive.

For `CC(C)(C)c1nn(-c2ccc(Cl)cc2)c2[nH]c(=O)c(CNC3CCCC3)cc12`, the growth inhibition in experiment [1] and in experiment [4] was 99% (active) in each case. The figures for the inhibition in experiment [2] and in experiment [3] were -2% and 1%, respectively. Also, the outcome in experiment [5], in experiment [6], in experiment [7] and in experiment [8] was inactive.

As to `COc1ccc(Br)cc1/C=C/C(=O)Nc1ccc2c(c1)CCCN(C)C2`, the figures for the growth inhibition in experiment [1] and in experiment [4] were 10% and 84% (active), respectively. Also, the inhibition is 8% in experiment [2] and 1% in experiment [3]. In addition, the result in experiment [5], in experiment [6], in experiment [7] and in experiment [8] was inactive.

Consider `CC(Oc1ccc(C(=O)c2ccc(F)cc2)cc1)C(=O)N1CCc2ccccc21` (stereo not drawn), for which the growth inhibition in experiment [1] and in experiment [4] was 95% (active) each time. Also, the figures for the inhibition in experiment [2] and in experiment [3] were 9% and 1%, respectively. Also, the result in experiment [5], in experiment [6], in experiment [7] and in experiment [8] was inactive.

Consider `Cc1cccc(-c2ccc(NC(=O)Nc3ccc4nccc(N5CCN(C)CC5)c4c3)cc2C)n1`, for which the values for the growth inhibition in experiment [1] and in experiment [4] were 95% (active) and 101% (active), respectively. Besides, the inhibition is 4% in experiment [2] and -3% in experiment [3]. The outcome in experiment [5], in experiment [6], in experiment [7] and in experiment [8] was inactive.

In the case of `O=C(/C=C/c1ccc(Cl)c(Cl)c1)NCCCCCN1CCC(NS(=O)(=O)c2cc(Cl)cc(Cl)c2)CC1`, the growth inhibition was 5% in experiment [1] and 83% (active) in experiment [4]. The figures for the inhibition in experiment [2] and in experiment [3] were 7% and 3%, respectively. In addition, the outcome in experiment [5], in experiment [6], in experiment [7] and in experiment [8] was inactive.

The values above are taken from PubChem BioAssay.
